High-throughput results deposited in PubChem by several laboratories.
NALP3 yeast inh – blocks the NALP3 inflammasome reconstituted in yeast; Yeast reconstituted NLRP3/ASC/caspase-1, beta-gal luminescence, 24 h; inhibition, % at 10 µM; 0.39% of 330,000 active;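 active = inhibition of 50% or more; inactive = inhibition below 50%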
tim10-1 inh – tim10-1 yeast growth inhibition | S. cerevisiae tim10-1 ts strain growth, BacTiter-Glo, 24 h | inhibition, % at 20 µM | 2.2% of 330,000 active | AID 463190;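 active = inhibition of at least 40%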;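 note: mutant grown at 25 °C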
SKKanGAS inh – blocks kanamycin growth of S. pyogenes SKKanGAS strain; BacTiter-Glo, 6 h; inhibition, % at 7.5 µM; 1.3% of 300,000 active; AID 1662;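 active = mean replicate score, as percent of positive control median, at least 50; inconclusive = mean below 50 but one replicate at or above 50; inactive = mean and every replicate below 50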;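 note: strain carries kanamycin resistance gene driven by streptokinase promoter and grows in 40 µg/ml kanamycin; loss of luminescence reflects streptokinase promoter inhibition or plain growth inhibition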
TIM10 inh – growth inhibitors of TIM10 yeast strain; inhibition, % at 10 µM; S. cerevisiae TIM10 strain growth, BacTiter-Glo luminescence, 24 h; AID 463195; 1.4% of 330,000 active;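 active = inhibition of 40% or more at the single tested concentration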;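 note: wild-type TIM10 isogenic control strain grown at permissive 25 °C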
tim23-1 inh – growth inhibitors of tim23-1 mutant yeast | S. cerevisiae tim23-1 growth, BacTiter-Glo luminescence, 24 h | inhibition, % at 20 µM | 1.3% of 330,000 active | AID 463212;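 active = growth inhibition of the mutant yeast at or above 50%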;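 note: temperature-sensitive mutant grown at 25 °C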
PfHsp90 set2 – reduces growth (ATP signal) of yeast expressing P. falciparum Hsp90. S. cerevisiae expressing PfHsp90, BacTiter-Glo ATP, 48 h; yeast lacking PDR1 and PDR3 efflux regulators. inhibition, % at 9.4 µM. 0.32% of 310,000 active. AID 504621;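 active = every replicate shows inhibition above about 80%, whatever the replicate mean, limit read from the data; inconclusive = mean inhibition reaches the set limit but some replicate falls short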
tim10-1 conf – tim10-1 yeast growth inhibition, confirmed; 56% of 7,400 active; shares compounds with tim10-1 inh; inhibition, % at 20 µM; AID 463213; S. cerevisiae tim10-1 ts strain growth, BacTiter-Glo, 24 h;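 active = inhibition of yeast growth at or above a set limit in either of two repeat tests at 20 µM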;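 note: tim10-1 mutant grown at permissive 25 °C to find synthetic lethal compounds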
tim10 confirm – TIM10 yeast growth inhibition, confirmed; shares compounds with TIM10 inh; 63% of 4,600 active; inhibition, % at 10 µM; AID 463215; S. cerevisiae tim10 strain growth, BacTiter-Glo luminescence, 24 h;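 active = inhibition of yeast growth at or above a set limit in either of two replicates at 10 µM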; note: this counterscreen used the strain with wild-type TIM10
tim23-1 confirm – confirmation of tim23-1 mutant yeast growth inhibitors | shares compounds with tim23-1 inh | S. cerevisiae tim23-1 growth, BacTiter-Glo luminescence, 24 h | 83% of 4,400 active | inhibition, % at 20 µM;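 active = inhibition above about 39% in either of two replicate wells at 20 µM, limit read from the data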;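 note: temperature-sensitive tim23-1 mutant grown at 25 °C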
Of the large screens only hits and unclear results are named; the others gave an inactive call (follow-up assays come after a bar, where shown). Most compounds without a hit are left out; they make up all but 4.6% or so of the library.

OC(CNCc1ccccc1Cl)C(F)(F)F (stereo not given)	none
O=C(Nc1ccc(Cc2ccncc2)cc1)c1ccc([N+](=O)[O-])o1	tim10-1 inh 67.1, TIM10 inh 44.9, tim23-1 inh 70.8 | tim10-1 conf 59.0 | tim10 confirm 43.0 | tim23-1 confirm 57.5
O=C(N/N=C/c1ccccc1O)NC12CC3CC(CC(C3)C1)C2	tim10-1 inh 44, SKKanGAS inh 84, tim23-1 inh 71 | tim10-1 conf 36 | tim23-1 confirm 68
O=C(Nc1cc(Cl)ccc1-n1cncn1)c1ccc([N+](=O)[O-])o1	tim10-1 inh 71.7, SKKanGAS inh inconclusive, TIM10 inh 48.1, tim23-1 inh 66.3 (no result: PfHsp90 set2) | tim10-1 conf 57.7 | tim10 confirm 55.8 | tim23-1 confirm 50.0
Cc1ccc(C2C3=C(CC(C)(C)CC3=O)N=C3c4ccccc4C(=O)C32)cc1 (stereo not given)	none
Cc1ccccc1C(=O)NCC(c1ccco1)N1CCc2ccccc2C1 (stereo not given)	none (no result: PfHsp90 set2)
O=C(N/N=C/c1ccccn1)c1sc2ccccc2c1Cl	tim10-1 inh 48, tim23-1 inh 76 | tim10-1 conf 41 | tim23-1 confirm 64
O=C(COC(=O)C1CCN(c2ccc(C(F)(F)F)cn2)CC1)Nc1ccc(Cl)cc1	tim10-1 inh 43, tim23-1 inh 56 (no result: PfHsp90 set2) | tim10-1 conf 46 | tim23-1 confirm 60
Nc1cccc2c1C(=O)N(C(=O)/C=C/c1cccc(Br)c1)C2=O	none (no result: NALP3 yeast inh, tim10-1 inh, TIM10 inh, tim23-1 inh)
Cc1ccc(C)c2sc(N3CCN(C(=O)c4ccc([N+](=O)[O-])o4)CC3)nc12	tim10-1 inh 70, SKKanGAS inh 65, tim23-1 inh 73 (no result: PfHsp90 set2) | tim10-1 conf 60 | tim23-1 confirm inactive
CC1CCCN(c2ncnc3c2cnn3-c2ccc(Cl)cc2)C1 (stereo not given)	none
Cc1cc(C)c2nc(-c3ccccn3)cc(C(=O)Nc3ccc(S(=O)(=O)Nc4cc(C)on4)cc3)c2c1	none
CCn1c(N2CCN(S(=O)(=O)c3ccccc3C(F)(F)F)CC2)nc2ccccc21	none (no result: PfHsp90 set2)
CN(C)c1ccc(C=c2c3ccccc3n3c2cc(-c2ccc(Cl)cc2)[n+]3C)cc1	none (no result: NALP3 yeast inh, tim10-1 inh, SKKanGAS inh, TIM10 inh, tim23-1 inh)
O=C(Cc1c(F)cccc1Cl)c1ccc(O)cc1O	tim10-1 inh 48, TIM10 inh 56, tim23-1 inh 67 | tim10-1 conf 60 | tim10 confirm 58 | tim23-1 confirm 68
N/C(=N\OC(=O)CCC1CCCC1)c1cccc([N+](=O)[O-])c1	tim10-1 inh 47.8, tim23-1 inh 50.1 | tim10-1 conf 38.2 | tim23-1 confirm inactive
Cc1cccc(OCC(=O)O/N=C(\N)Cc2ccc(Cl)cc2)c1	tim10-1 inh 57.3, TIM10 inh 72.1, tim23-1 inh 75.4 | tim10-1 conf 39.8 | tim10 confirm 83.6 | tim23-1 confirm 70.0
CCOC(=O)[C@@H]1[C@H]2COc3cc(OC)ccc3[C@@H]2N2C(=O)N(c3ccc(C(F)(F)F)cc3)C(=O)[C@@]12C	none
COC(=O)Cc1csc(Nc2ccc(F)c(Cl)c2)n1	none
O=C(CCn1nc(-c2ccc(Cl)cc2)ccc1=O)N1CCN(c2ccccc2)CC1	none
CCOC(=O)C1=C(COC(=O)COc2ccc(C#N)cc2)NC(=O)NC1C (stereo not given)	none
CCOc1ccccc1C(O)C1=CC(=O)c2ccccc2C1=O (stereo not given)	none (no result: NALP3 yeast inh, tim10-1 inh, SKKanGAS inh, TIM10 inh, tim23-1 inh)
COc1cc(-c2nc3ccccn3c2NCc2ccccc2)ccc1SC1CCCCC1	none
Cc1sc(N)nc1-c1ccc(Oc2ccccc2)cc1	tim10-1 inh 40, tim23-1 inh 69 | tim10-1 conf 50 | tim23-1 confirm 57
O=C(NC12CC3CC(CC(C3)C1)C2)c1ccc([N+](=O)[O-])o1	tim10-1 inh 57, SKKanGAS inh 93, tim23-1 inh 64 | tim10-1 conf 67 | tim23-1 confirm 51
COc1ccc2cc3cc(C(=O)N4CCN(c5ccccn5)CC4)oc3nc2c1	tim10-1 inh 44, TIM10 inh 55, tim23-1 inh 54 | tim10-1 conf inactive | tim10 confirm 59 | tim23-1 confirm inactive
O=C(OCn1ncc(Br)c(Br)c1=O)c1ccccc1Cl	tim10-1 inh 58, TIM10 inh 77, tim23-1 inh 73, PfHsp90 set2 90 | tim10-1 conf 50 | tim10 confirm inactive | tim23-1 confirm inactive
CC(SC#N)C(=O)C12CC3CC(CC(C3)C1)C2 (stereo not given)	tim10-1 inh 53, TIM10 inh 55, tim23-1 inh 66 | tim10-1 conf 39 | tim10 confirm 41 | tim23-1 confirm 50
O=C(Nc1ccccc1Cl)C1C2CCC3C(CCC21)C3(Cl)Cl (stereo not given)	none
CS/C(=N/S(=O)(=O)c1ccc(C)cc1)c1ccccc1	none
COc1ccc(/C=C2\SC(=O)N(CCNC(=O)Cn3cnnn3)C2=O)cc1	none
COc1ccc(/C(N)=N/OC(=O)CC2CCCCC2)cc1	tim10-1 inh 58.9, TIM10 inh 65.6, tim23-1 inh 57.1 | tim10-1 conf 63.8 | tim10 confirm 38.0 | tim23-1 confirm 53.5
COc1ccc(C(=O)Nc2ccnn2C2CCN(C(=O)C3CCOC3)CC2)cc1 (stereo not given)	none
COC(=O)c1ccc(C)c(-n2c(=O)n(Cc3ccccc3)c(=O)c3[nH]cnc32)c1	none
Cc1nn(C)c(Cl)c1CN1CCC(CO)(CC2CCCCO2)CC1 (stereo not given)	none
O=C(O)c1ccc(CNCc2cccc(Oc3ccccc3)c2)cc1	none
NNC(=O)c1cccc(COc2cccc(Br)c2)c1	tim10-1 inh 45, tim23-1 inh 51 | tim10-1 conf inactive | tim23-1 confirm inactive
O=C(Nc1ccc(N2CCOCC2)cc1)c1ccc([N+](=O)[O-])o1	tim10-1 inh 55.3, tim23-1 inh 55.0 | tim10-1 conf inactive | tim23-1 confirm 57.9
CC(C)(C)C(=O)O/N=C(\N)COc1cccc(Cl)c1	tim10-1 inh 40.3, TIM10 inh 67.1, tim23-1 inh 79.8 | tim10-1 conf inactive | tim10 confirm 74.2 | tim23-1 confirm 69.3
CCOc1ccc(N/C(=C(/C(Cl)=C(Cl)Cl)[N+](=O)[O-])n2cncn2)cc1	none (no result: PfHsp90 set2)
CN(Cc1cccc(F)c1)CC(O)COCc1ccccc1Cl (stereo not given)	none
Cc1noc(/C=C/c2cccs2)c1S(=O)(=O)N1CCC(C(=O)NCCCN2CCCC(C)C2)CC1 (stereo not given)	none
CC(C)(C)C(=O)OC/C(N)=N/OC(=O)c1ccc(Cl)cc1	tim10-1 inh 59.7, TIM10 inh 44.2, tim23-1 inh 76.0 | tim10-1 conf 47.0 | tim10 confirm 68.3 | tim23-1 confirm 72.7
COc1ccccc1C/C(N)=N/OC(=O)c1cccc([N+](=O)[O-])c1	tim10-1 inh 52.0, TIM10 inh 81.3, tim23-1 inh 69.6 (no result: PfHsp90 set2) | tim10-1 conf 40.8 | tim10 confirm 85.5 | tim23-1 confirm 66.7
O=S(=O)(c1ccccc1)N1CCN(c2ccnc3cc(Cl)ccc23)CC1	tim10-1 inh 58.5, tim23-1 inh 63.3 | tim10-1 conf 52.9 | tim23-1 confirm 65.7
